# Assay outcomes: PubChem, The Scripps Research Institute Molecular Screening Center
# FBW7 act: human FBW7 E3 ligase activation, primary screen; Q969H0; AlphaScreen FBW7–phospho-cyclin E peptide binding, activator screen; normalized activity (activation), % at 26.1 µM; 650,000 compounds, 0.13% hits; AID 1259310; in the data active = normalized activity above about 1.9%;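 also: purified mutant Fbw7 with reduced substrate affinity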
# Target sequence (Q969H0 whole entry, looked up): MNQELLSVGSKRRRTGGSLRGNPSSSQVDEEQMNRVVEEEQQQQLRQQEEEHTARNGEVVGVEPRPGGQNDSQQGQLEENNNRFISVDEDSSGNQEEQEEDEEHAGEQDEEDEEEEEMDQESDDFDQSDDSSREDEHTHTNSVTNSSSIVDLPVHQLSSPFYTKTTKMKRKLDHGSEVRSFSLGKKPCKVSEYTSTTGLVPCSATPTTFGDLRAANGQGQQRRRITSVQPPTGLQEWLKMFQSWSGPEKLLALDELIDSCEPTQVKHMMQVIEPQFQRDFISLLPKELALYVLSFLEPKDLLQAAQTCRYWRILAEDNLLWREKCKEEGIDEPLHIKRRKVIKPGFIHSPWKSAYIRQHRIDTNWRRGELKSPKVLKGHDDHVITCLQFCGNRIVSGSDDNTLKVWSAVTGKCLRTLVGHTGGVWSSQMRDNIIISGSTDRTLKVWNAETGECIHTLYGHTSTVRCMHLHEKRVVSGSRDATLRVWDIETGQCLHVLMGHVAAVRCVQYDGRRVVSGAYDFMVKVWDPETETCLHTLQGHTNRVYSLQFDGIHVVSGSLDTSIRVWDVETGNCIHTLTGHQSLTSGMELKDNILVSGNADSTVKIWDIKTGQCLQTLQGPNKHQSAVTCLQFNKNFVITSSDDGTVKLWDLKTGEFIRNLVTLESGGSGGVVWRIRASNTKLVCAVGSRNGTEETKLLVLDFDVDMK
# GPR151 activ: activators of human GPR151. Q8TDV0. activation, % at 11.2 µM. 650,000 compounds, 1% hits. PathHunter beta-arrestin GPR151 cells, luminescence; in the data active = activation above about 4.9%;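 also: 0% = median of compound wells and 100% = cells with positive control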
# TEAD-YAP inh: TEAD-YAP interaction inhibition; HEK-TIYL cells, TEAD-Gal4/YAP UAS-luciferase luminescence; inhibition, % at 9.12 µM; 640,000 compounds, 1.4% hits; in the data active = inhibition above about 32%;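 also: 0% = median of test compound wells and 100% = reference inhibitor wells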
# MITF inh: human MITF inhibition, primary screen. O75030. AlphaScreen MITF homodimerization, bead proximity signal. inhibition, % at 2.6 µM. 650,000 compounds, 0.91% hits. AID 1259374; in the data active = inhibition above about 50%;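 also: 0% = vehicle wells with protein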
# MITF confirm: confirmation of human MITF inhibitors; shares compounds with MITF inh; AlphaScreen MITF homodimerization, biotin/His-MITF beads; inhibition, % at 2.6 µM; 4,700 compounds, 16% hits;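 active = inhibition above a cutoff derived from the DMSO control wells, cut at about 28% in these data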;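 also: 0% = MITF dimer wells with DMSO only; inhibitors lower the bead chemiluminescence by keeping MITF from dimerizing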
# AS interf ctr: counter-screen: compounds optically interfering with AlphaScreen | shares compounds with MITF inh | LysRS AlphaScreen counterscreen, signal interference, triplicate | inhibition, % at 2.6 µM | 4,700 compounds, 7.6% hits | AID 1259376;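 active = inhibition above a cutoff derived from the DMSO control wells, cut at about 30% in these data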
# * marks the source's active call; other numbers are inactive results; · = no result shown. Most compounds without a hit are left out; they make up all but 3.5% or so of the library.
SMILES,FBW7 act,GPR151 activ,TEAD-YAP inh,MITF inh,MITF confirm,AS interf ctr
CCOc1ccc(CN2CCCC(C(=O)N3CCCC3)C2)cc1 (centres undefined),0,-1,0,68*,4,15
CCN1CCN(S(=O)(=O)/C=C/c2ccccc2)CC1,0,0,2,74*,-10,-5
O=S(=O)(NCC(c1cccs1)S(=O)(=O)c1ccccc1)c1cccs1 (centres undefined),0,-1,2,-2,·,·
CC(=O)c1cccc(OCC(O)CNCc2cccc(C(F)(F)F)c2)c1 (centres undefined),0,-1,5,57*,-4,8
CC(=O)Nc1ccc(C2NN=C(c3ccccc3)S2)cc1 (centres undefined),0,-4,-35,19,·,·
COc1cccc(C(=O)N2CCN(Cc3ccccn3)CC2)c1,0,-1,-8,92*,-11,1
COc1cc(CN2CCN(Cc3ccc4ccccc4c3)CC2)cc(OC)c1OC,0,2,0,60*,14,23
CCOC(=O)C1=C(C)NC2=C(C(=O)C(C(=O)OCC)C(c3cccc(OC)c3)C2)C1c1ccccc1OC (centres undefined),0,1,3,-11,·,·
O=C(Cn1cc2c(n1)CCCC2)N1CCN(c2ccccc2)CC1,1,3,3,61*,8,13
O=C(N/N=C\c1cc(Br)ccc1F)c1ccc(=O)[nH]n1,0,1,-11,-6,·,·
O=C(Nc1nc2ccc(Cl)cc2s1)c1cccc(Oc2ccccc2)c1,0,1,-1,74*,1,7
Brc1ccc(CN2CCN(c3ccccn3)CC2)cc1,0,0,9,53*,-2,3
C=CCn1c(C)cc(C(=O)COc2ccc(C)nc2[N+](=O)[O-])c1C,0,2,30,-6,·,·
CCCCn1c(SCC(=O)Nc2ccccc2OC)nc2ccsc2c1=O,0,-1,2,58*,-1,1
NC(=O)C1CCN(c2ccc(Nc3ccc(C(F)(F)F)cc3)nn2)CC1,0,1,-7,2,·,·
COc1ccc([N+](=O)[O-])cc1NC(=O)c1ccc(F)cc1,0,3,-1,57*,-12,-11
COC(=O)C(C)CN1CCN(C)CC1 (centres undefined),0,0,-3,60*,-23,-6
O=C(O)c1c[nH]c2c(ccc3cccnc32)c1=O,·,-1,·,121*,98*,101*
Cc1ccc(OCCN2CCN(C)CC2)c([N+](=O)[O-])c1,0,2,-10,76*,-9,0
O=C(N[C@H]1C[C@H]2C(=O)N[C@H](Cc3ccccc3)C(=O)N2C1)c1cccc(F)c1F,0,-1,5,16,·,·
CC(=O)c1cccc(-c2nc(NCc3ccccc3)c3ncn(C(C)C)c3n2)c1,0,0,10,-4,·,·
N#C/C(=C\c1ccc(-c2ccc(S(N)(=O)=O)cc2)o1)C(=O)Nc1ccccc1C(=O)O,0,-1,-4,1,·,·
CC(NC(=O)C1CCN(Cc2ccccc2)CC1)c1ccccc1 (centres undefined),0,0,4,53*,10,7
O=C(NCCCNc1ccc(Cl)cc1[N+](=O)[O-])c1ccc(Cl)cc1,0,2,-2,9,·,·
S=c1nc2ccccc2c2[nH]c3ccccc3n12,0,-1,-8,56*,-7,2
SMILES,FBW7 act,GPR151 activ,TEAD-YAP inh,MITF inh,MITF confirm,AS interf ctr
Cc1nc2c(c(C)nn2C(C)(C)C)c(C)c1CCC(=O)O,0,0,1,6,·,·
Cc1ccccc1NCC(=O)N/N=C/c1ccc(O)cc1,0,-1,1,-10,·,·
Cn1cccc1CN1CCN(Cc2ccncc2)CC1,0,-1,0,64*,-3,4
CC(C)CCN1NC2(CCCCC2)NC1=S,1,-1,-6,65*,3,15
C/C=C/c1ccc(OCCOCCN2CCCC(C)C2)c(OC)c1 (centres undefined),0,-1,5,53*,4,-1
COc1ccc(CCN(CCC(=O)O)CCC(=O)O)cc1OC,0,-1,1,58*,-13,-3
Cc1ccc(C(=O)Nc2cc(C)c(C)cc2O)cc1,0,-3,0,0,·,·
COc1ccc(-n2nnnc2SCC(=O)Nc2ccc(NC(C)=O)cc2)cc1OC,0,2,7,-1,·,·
O=C(Cc1ccccc1)Nn1c(SCC(=O)c2ccc(F)cc2)nc2ccccc2c1=O,0,-1,-8,-7,·,·
CCN(CCN(C)C)Cc1ccc(Cl)c(Cl)c1,0,1,-5,54*,3,-5
COc1ccc(CCNC(C)CC(=O)Nc2ccccc2)cc1 (centres undefined),0,0,2,56*,12,11
COC(=O)C1=C(C)NC(=O)NC1c1cc(Br)c(OC)c(OC)c1 (centres undefined),0,-2,-8,-13,·,·
CCOc1ccc(C(=O)NC(=S)Nc2ccc(NC(C)=O)cc2)cc1[N+](=O)[O-],0,-1,-5,8,·,·
CC(C)c1ccc(C(C)C)c(SCCc2ccccn2)c1,0,0,8,53*,-3,11
COc1ccc(C2CC(=O)C3=C(C2)NC(C)=C(C(=O)OC2CCCC2)C3c2ccccc2OC)cc1OC (centres undefined),0,0,4,6,·,·
O=C(CN(Cc1ccco1)C(=O)c1csnn1)NCc1ccc2c(c1)OCO2,0,0,1,0,·,·
NC(=O)NS(=O)(=O)c1ccc(NC(=S)NC(=O)/C=C/c2ccccc2)cc1,0,0,-9,8,·,·
NC(=O)N/N=C/c1cn(-c2ccccc2)nc1-c1cccs1,0,0,-24,-6,·,·
Cc1csc(NC(=O)CCCOc2ccc(Cl)cc2C)n1,0,-1,-6,16,·,·
O=C(CN1C(=O)COc2cc(S(=O)(=O)N3CCCCC3)ccc21)NC1CCCCCC1,0,1,6,7,·,·
CCN(CC)C(=O)CN1CCN(c2ncccn2)CC1,0,1,0,56*,18,10
COC(=O)c1c(C)oc2c1cc(NS(=O)(=O)c1ccc(Br)cc1)c1ccccc12,0,0,4,6,·,·
O=[N+]([O-])c1ccc(O)c(/C=N/NS(=O)(=O)c2ccccc2)c1,0,1,8,-12,·,·
Fc1cc(-c2ccnc(Nc3ccc(-n4cnc(-c5ccc(Cl)cn5)n4)cc3)n2)cc(N2CCOCC2)c1,0,1,6,13,·,·
CCOc1ccc(-c2[nH]ncc2CNCc2cccs2)cc1Cl,0,-1,-1,-10,·,·
Cc1ccc(S(=O)(=O)N2CCN(Cc3cccnc3)CC2)cc1,0,0,-7,83*,7,7
O=[N+]([O-])c1ccc(C2Nc3ccc(Br)cc3C(c3ccccc3)O2)cc1 (centres undefined),0,2,6,57*,-4,2
CCN(CC)c1ccc(N=Nc2ncn[nH]2)cc1,-2,-1,44*,36,·,·
